Experimental data taken from the supplement of paper PMC8728848.
This is one part of a sample in which the strongest signals are shown more often than they occur.

What was measured:
Test in all cases: glycan array binding signal (z-score within array); higher = stronger binding
Settings in all cases: glycan notation: IUPAC condensed, linker removed
[1] = molecular target: Fuc(a1-2)Gal(b1-3)GlcNAc(b1-2)Man(a1-3)[Fuc(a1-2)Gal(b1-3)GlcNAc(b1-2)Man(a1-6)]Man(b1-4)GlcNAc(b1-4)GlcNAc
Procedure, shortened: (§1)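 Glycan array binding is given as a within-array Z-score, which can be read as non-binding when negative. The arrays, 3228 of them, came from the Consortium for Functional Glycomics database and were retained only where the protein sequence was available. Z-scores were averaged across arrays of the same protein sequence at different concentrations or buffers and across linkers.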

[2] = molecular target: Fuc(a1-2)Gal(b1-3)GlcNAc(b1-3)Gal(b1-4)Glc
Procedure, shortened: as §1

[3] = molecular target: Fuc(a1-2)Gal(b1-4)GlcNAc(b1-2)Man(a1-3)[Fuc(a1-2)Gal(b1-4)GlcNAc(b1-2)Man(a1-6)]Man(b1-4)GlcNAc(b1-4)[Fuc(a1-6)]GlcNAc
Procedure, shortened: as §1

[4] = molecular target: Fuc(a1-2)Gal(b1-4)GlcNAc(b1-3)[Fuc(a1-2)Gal(b1-4)GlcNAc(b1-6)]GalNAc
Procedure, shortened: as §1

[5] = molecular target: Fuc(a1-2)[Gal(a1-3)]Gal(b1-4)GlcNAc
Procedure, shortened: as §1

[6] = molecular target: Fuc(a1-2)[Gal(a1-3)]Gal(b1-4)GlcNAc(b1-6)GalNAc
Procedure, shortened: as §1

[7] = molecular target: Fuc(a1-2)[GalNAc(a1-3)]Gal(b1-3)GlcNAc(b1-3)GalNAc
Procedure, shortened: as §1

[8] = molecular target: Fuc(a1-2)[GalNAc(a1-3)]Gal(b1-4)GlcNAc(b1-3)GalNAc
Procedure, shortened: as §1

[9] = molecular target: Fuc(a1-3)[Gal(b1-4)]GlcNAc(b1-3)Gal(b1-4)[Fuc(a1-3)]GlcNAc(b1-3)Gal(b1-4)[Fuc(a1-3)]GlcNAc
Procedure, shortened: as §1

[10] = molecular target: Fuc(a1-3)[Gal(b1-4)]GlcNAc(b1-6)GalNAc
Procedure, shortened: as §1

[11] = molecular target: Fuc(a1-3)[Gal(b1-4)]GlcNAc(b1-6)[Gal(b1-3)GlcNAc(b1-3)]Gal(b1-4)Glc
Procedure, shortened: as §1

[12] = molecular target: Fuc(a1-4)GlcNAc
Procedure, shortened: as §1

[13] = molecular target: Gal(a1-3)Gal(b1-3)GlcNAc(b1-2)Man
Procedure, shortened: as §1

[14] = molecular target: Gal(a1-3)Gal(b1-4)GlcNAc(b1-6)GalNAc
Procedure, shortened: as §1

[15] = molecular target: Gal(b1-3)GalNAc(b1-4)Gal(b1-4)Glc
Procedure, shortened: as §1

[16] = molecular target: Gal(b1-3)GlcNAc(b1-3)Gal(b1-4)GlcNAc
Procedure, shortened: as §1

[17] = molecular target: Gal(b1-3)GlcNAc(b1-3)Gal(b1-4)GlcNAc(b1-6)[Gal(b1-3)GlcNAc(b1-3)]Gal(b1-4)Glc
Procedure, shortened: as §1

[18] = molecular target: Gal(b1-3)GlcNAc(b1-6)[Gal(b1-3)]GalNAc
Procedure, shortened: as §1

[19] = molecular target: Gal(b1-3)[Fuc(a1-4)]GlcNAc(b1-2)Man(a1-3)[Gal(b1-3)[Fuc(a1-4)]GlcNAc(b1-2)Man(a1-6)]Man(b1-4)GlcNAc(b1-4)[Fuc(a1-6)]GlcNAc
Procedure, shortened: as §1

[20] = molecular target: Gal(b1-3)[Fuc(a1-4)]GlcNAc(b1-3)Gal(b1-4)[Fuc(a1-3)]GlcNAc
Procedure, shortened: as §1

[21] = molecular target: Gal(b1-3)[Fuc(a1-4)]GlcNAc(b1-6)GalNAc
Procedure, shortened: as §1

[22] = molecular target: Gal(b1-4)GlcNAc(b1-2)Man(a1-3)[Gal(b1-4)GlcNAc(b1-2)Man(a1-6)]Man(b1-4)GlcNAc(b1-4)[Fuc(a1-6)]GlcNAc
Procedure, shortened: as §1

[23] = molecular target: Gal(b1-4)GlcNAc(b1-2)[Gal(b1-4)GlcNAc(b1-4)]Man(a1-3)[GlcNAc(b1-4)][Gal(b1-4)GlcNAc(b1-2)[Gal(b1-4)GlcNAc(b1-6)]Man(a1-6)]Man(b1-4)GlcNAc(b1-4)GlcNAc
Procedure, shortened: as §1

[24] = molecular target: Gal(b1-4)GlcNAc(b1-3)Gal(b1-4)GlcNAc(b1-3)Gal(b1-4)GlcNAc(b1-2)Man(a1-3)[Gal(b1-4)GlcNAc(b1-3)Gal(b1-4)GlcNAc(b1-3)Gal(b1-4)GlcNAc(b1-2)Man(a1-6)]Man(b1-4)GlcNAc(b1-4)[Fuc(a1-6)]GlcNAc
Procedure, shortened: as §1

[25] = molecular target: Gal(b1-4)GlcNAc(b1-3)Gal(b1-4)GlcNAc(b1-3)[Gal(b1-4)GlcNAc(b1-3)Gal(b1-4)GlcNAc(b1-6)]GalNAc
Procedure, shortened: as §1

[26] = molecular target: Gal(b1-4)GlcNAc(b1-3)Gal(b1-4)GlcNAc(b1-6)[Gal(b1-3)]GalNAc
Procedure, shortened: as §1

[27] = molecular target: Gal3S(b1-3)GalNAc
Procedure, shortened: as §1

[28] = molecular target: Gal3S6S(b1-4)GlcNAc6S
Procedure, shortened: as §1

[29] = molecular target: Gal6S(b1-3)GlcNAc
Procedure, shortened: as §1

[30] = molecular target: Gal6S(b1-4)Glc
Procedure, shortened: as §1

[31] = molecular target: GalNAc(b1-3)Gal(a1-4)Gal(b1-4)GlcNAc(b1-3)Gal(b1-4)Glc
Procedure, shortened: as §1

[32] = molecular target: GalNAc(b1-4)GlcNAc
Procedure, shortened: as §1

[33] = molecular target: GalNAc4S6S(b1-4)GlcNAc
Procedure, shortened: as §1

[34] = molecular target: GlcNAc(a1-4)Gal(b1-4)GlcNAc(b1-3)Gal(b1-4)[Fuc(a1-3)]GlcNAc(b1-3)Gal(b1-4)[Fuc(a1-3)]GlcNAc
Procedure, shortened: as §1

[35] = molecular target: GlcNAc(b1-3)Gal(b1-4)GlcNAc(b1-6)[Gal(b1-3)]GalNAc
Procedure, shortened: as §1

[36] = molecular target: GlcNAc(b1-6)GalNAc
Procedure, shortened: as §1

[37] = molecular target: Kdn(a2-6)Gal(b1-4)GlcNAc
Procedure, shortened: as §1

[38] = molecular target: Man(a1-2)Man(a1-2)Man(a1-6)[Man(a1-3)]Man
Procedure, shortened: as §1

[39] = molecular target: Man(a1-3)[Man(a1-6)]Man(b1-4)GlcNAc(b1-4)[Fuc(a1-6)]GlcNAc
Procedure, shortened: as §1

[40] = molecular target: Neu5Ac(a2-3)Gal(b1-3)GalNAc(b1-4)[Neu5Ac(a2-3)]Gal(b1-4)Glc
Procedure, shortened: as §1

[41] = molecular target: Neu5Ac(a2-3)Gal(b1-3)]Neu5Ac(a2-3)Gal(b1-4)]GlcNAc
Procedure, shortened: as §1

[42] = molecular target: Neu5Ac(a2-3)Gal(b1-4)GlcNAc(b1-2)Man(a1-3)[Neu5Ac(a2-3)Gal(b1-4)GlcNAc(b1-2)Man(a1-6)]Man(b1-4)GlcNAc(b1-4)GlcNAc
Procedure, shortened: as §1

[43] = molecular target: Neu5Ac(a2-3)Gal(b1-4)GlcNAc(b1-3)Gal(b1-4)GlcNAc(b1-6)[Gal(b1-3)]GalNAc
Procedure, shortened: as §1

[44] = molecular target: Neu5Ac(a2-3)Gal(b1-4)GlcNAc(b1-3)Gal(b1-4)[Fuc(a1-3)]GlcNAc
Procedure, shortened: as §1

[45] = molecular target: Neu5Ac(a2-3)Gal(b1-4)GlcNAc(b1-6)[Gal(b1-3)]GalNAc
Procedure, shortened: as §1

[46] = molecular target: Neu5Ac(a2-3)Gal(b1-4)[Fuc(a1-3)]GlcNAc(b1-3)GalNAc
Procedure, shortened: as §1

[47] = molecular target: Neu5Ac(a2-3)GalNAc
Procedure, shortened: as §1

[48] = molecular target: Neu5Ac(a2-6)Gal(b1-4)GlcNAc(b1-2)Man(a1-6)[GlcNAc(b1-2)Man(a1-3)]Man(b1-4)GlcNAc(b1-4)GlcNAc
Procedure, shortened: as §1

[49] = molecular target: Neu5Ac(a2-6)Gal(b1-4)GlcNAc(b1-2)[Neu5Ac(a2-6)Gal(b1-4)GlcNAc(b1-4)]Man(a1-3)[GlcNAc(b1-4)][Neu5Ac(a2-6)Gal(b1-4)GlcNAc(b1-4)Man(a1-6)]Man(b1-4)GlcNAc(b1-4)GlcNAc
Procedure, shortened: as §1

[50] = molecular target: Neu5Ac(a2-6)Gal(b1-4)GlcNAc(b1-3)Gal(b1-4)GlcNAc(b1-6)[Gal(b1-3)]GalNAc
Procedure, shortened: as §1

[51] = molecular target: Neu5Ac(a2-6)Gal(b1-4)GlcNAc(b1-3)[Neu5Ac(a2-6)Gal(b1-4)GlcNAc(b1-6)]GalNAc
Procedure, shortened: as §1

[52] = molecular target: Neu5Ac(a2-6)Gal(b1-4)GlcNAc(b1-6)[Gal(b1-3)]GalNAc
Procedure, shortened: as §1

[53] = molecular target: Neu5Ac(a2-8)Neu5Ac(a2-3)Gal(b1-3)GalNAc(b1-4)[Neu5Ac(a2-3)]Gal(b1-4)Glc
Procedure, shortened: as §1

B1: Aap arpt (Staphylococcus epidermidis) (protein)
chain: NNEAPQMSSTLQAEEGSNAEAPQSEPTKAEEGGNAEAAQSEPTKAEEGGNAEAPQSEPTKAEEGGNAEAAQSEPTKTEEGSNVKAAQSEPTKAEEGSNAEAPQSEPTKTEEGSNAKAAQSEPTKAEEGGNAEAAQSEPTKTEEGSNAEAPQSEPTKAEEGGYAEAPQSEPTKTEEGGNAEAPNVPTIKA
glycan array binding signal (z-score) [1]: 1.6 | glycan array binding signal (z-score) [2]: 0.811 | glycan array binding signal (z-score) [3]: -0.547 | glycan array binding signal (z-score) [4]: -1.34 | glycan array binding signal (z-score) [5]: 0.036 | glycan array binding signal (z-score) [6]: -0.475 | glycan array binding signal (z-score) [7]: -0.103 | glycan array binding signal (z-score) [8]: -0.617 | glycan array binding signal (z-score) [9]: 0.278 | glycan array binding signal (z-score) [10]: 0.096 | glycan array binding signal (z-score) [11]: -0.249 | glycan array binding signal (z-score) [12]: 0.688 | glycan array binding signal (z-score) [13]: -0.261 | glycan array binding signal (z-score) [14]: 3.25 | glycan array binding signal (z-score) [15]: 0.305 | glycan array binding signal (z-score) [16]: -1.2 | glycan array binding signal (z-score) [17]: 0.709 | glycan array binding signal (z-score) [18]: 0.662 | glycan array binding signal (z-score) [19]: 2.23 | glycan array binding signal (z-score) [20]: -1.72 | glycan array binding signal (z-score) [21]: -0.35 | glycan array binding signal (z-score) [22]: 0.746 | glycan array binding signal (z-score) [23]: -1.6 | glycan array binding signal (z-score) [24]: 2.73 | glycan array binding signal (z-score) [25]: 2.68 | glycan array binding signal (z-score) [26]: 2.97 | glycan array binding signal (z-score) [27]: 0.361 | glycan array binding signal (z-score) [28]: 1.02 | glycan array binding signal (z-score) [29]: -1.93 | glycan array binding signal (z-score) [30]: -0.15 | glycan array binding signal (z-score) [31]: -0.809 | glycan array binding signal (z-score) [32]: -0.143 | glycan array binding signal (z-score) [33]: 1.06 | glycan array binding signal (z-score) [34]: 2.41 | glycan array binding signal (z-score) [35]: -0.695 | glycan array binding signal (z-score) [36]: 3.2 | glycan array binding signal (z-score) [37]: 2.33 | glycan array binding signal (z-score) [38]: -0.012 | glycan array binding signal (z-score) [39]: 1.13 | glycan array binding signal (z-score) [40]: -1.39 | glycan array binding signal (z-score) [41]: 2.21 | glycan array binding signal (z-score) [42]: 3 | glycan array binding signal (z-score) [43]: -0.491 | glycan array binding signal (z-score) [44]: -0.571 | glycan array binding signal (z-score) [45]: 0.944 | glycan array binding signal (z-score) [46]: 0.511 | glycan array binding signal (z-score) [47]: -0.745 | glycan array binding signal (z-score) [48]: 2.64 | glycan array binding signal (z-score) [49]: -0.548 | glycan array binding signal (z-score) [50]: 0.045 | glycan array binding signal (z-score) [51]: -1.09 | glycan array binding signal (z-score) [52]: 0.173 | glycan array binding signal (z-score) [53]: -1.08
